PubChem BioAssay (Tox21)
Records with an inconclusive call do not appear. Activity calls are given as the source filed them. Unless noted, calls come from the whole dose curve.

Experiments:
[1] = biological target: Androgen receptor (Homo sapiens) (UniProt P10275); assay: qHTS assay to identify small molecule agonists of the androgen receptor (AR) signaling pathway in the presence of an antagonist (AID 1259381); note: nearly all actives have a fitted effect of over 15% in size
Summary of the method: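 Agonist-mode confirmation screen: human MDA-kb2 cells stably expressing luciferase under an MMTV promoter bearing AR and GR response elements, co-treated with 3.0uM nilutamide (final). Luminescence measured after 16hr compound incubation.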

[2] = qHTS assay to identify small molecule antagonists of the estrogen receptor beta (ER-beta) signaling pathway - cell viability counter screen (AID 1259382; active = well fitted curve in the direction sought with a large enough effect in the repeat runs; an effect the other way counts as inactive or inconclusive; note: nearly all actives have a fitted effect of over 55% in size; note: potency is the fitted concentration of half-maximal effect)
Summary of the method: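 Cytotoxicity counter screen multiplexed with the beta-lactamase antagonist assay: GripTite HEK293T ER-beta-bla cells were treated 16 hr with test chemicals in the presence of 1nM 17-beta-estradiol, and viability was measured by CellTiter-Glo.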

[3] = qHTS assay to identify small molecule agonists or antagonists of the thyroid stimulating hormone receptor (TSHR) signaling pathway - wild type cell line counter screen (AID 1259384)
Summary of the method: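 Wild-type HEK293 cells were plated 18 h at 37 C/5% CO2, pin-dosed with compound plus Ro20-1724 medium, held 30 min at room temperature, then given cAMP-d2 and anti-cAMP-cryptate; fluorescence was read after 1 h. Fifteen concentrations, triplicate.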

[4] = biological target: Thyrotropin receptor (Homo sapiens) (UniProt P16473); assay: qHTS assay to identify small molecule antagonists of the thyroid stimulating hormone receptor (TSHR) signaling pathway (AID 1259385); note: nearly all actives have a fitted effect of over 20% in size; note: potency is the fitted concentration of half-maximal effect
Summary of the method: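 TSHR-HEK293 cells were plated and held 18 h at 37C/5% CO2, then given compound plus Ro20-1724 and stimulated with TSH at 1.5 ng/mL final. After 30 min at room temperature, cAMP was detected with cAMP-d2/anti-cAMP-cryptate (1 h) by fluorescence.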

[5] = qHTS assay to identify small molecule agonists of the estrogen receptor alpha (ER-alpha) signaling pathway in the presence of an antagonist - cell viability counter screen (AID 1259386; active = well fitted curve in the direction sought with a large enough effect in the repeat runs; an effect the other way counts as inactive or inconclusive;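 note: cells exposed to compounds for 22 h at 37 °C before the viability read; nearly all actives have a fitted effect of over 30% in size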; note: potency is the fitted concentration of half-maximal effect)
Summary of the method: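 Cytotoxicity was measured in parallel with the ERE-luciferase agonist screen, in the same wells. The cells were VM7Luc4E2, which endogenously express ER-alpha, and treatment was with compounds plus 10.0nM ICI-182,780 for 22hr.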

[6] = biological target: Progesterone receptor (Homo sapiens) (UniProt P06401); assay: qHTS assay to identify small molecule agonists of the progesterone receptor (PR) signaling pathway (AID 1346784); note: nearly all actives have a fitted effect of over 30% in size
Summary of the method: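 Beta-lactamase reporter read-out: after 16 hr compound treatment at 37C and a further 2 hr at room temperature with LiveBLAzer B/G FRET substrate, fluorescence was measured in PR-UAS-bla HEK 293T cells grown in 2% charcoal-stripped serum.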

[7] = biological target: Progesterone receptor (Homo sapiens) (UniProt P06401); assay: qHTS assay to identify small molecule antagonists of the progesterone receptor (PR) signaling pathway (AID 1346795; active = well fitted inhibition curve with a large enough effect in the signal ratio in the repeat runs, not every such curve was filed as active; the % refers to the signal ratio; note: potency is the fitted concentration of half-maximal effect)
Summary of the method: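 Read-out is fluorescence from the LiveBLAzer B/G FRET substrate, cleaved by a UAS-controlled beta-lactamase in PR-UAS-bla HEK293T cells after 16 hr exposure to compound plus 1 nM promegestone (final), followed by 2 hr at room temperature.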

[8] = qHTS assay to identify small molecule antagonists of the progesterone receptor (PR) signaling pathway - cell viability counter screen (AID 1346798; active = well fitted curve in the direction sought with a large enough effect in the repeat runs; an effect the other way counts as inactive or inconclusive; note: nearly all actives have a fitted effect of over 50% in size; note: potency is the fitted concentration of half-maximal effect)
Summary of the method: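 HEK293T PR-UAS-bla, 2% charcoal-stripped FBS; 4 hr pre-plate; cpd + R5020, 16 h 37C; LiveBLAzer read first; then CellTiter-Glo 30 min RT, luminescence.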

[9] = qHTS assay to identify small molecule agonists of the progesterone receptor (PR) signaling pathway - cell viability counter screen (AID 1346799); note: nearly all actives have a fitted effect of over 45% in size; note: potency is the fitted concentration of half-maximal effect
Summary of the method: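 Luminescence from CellTiter-Glo, added after the beta-lactamase FRET read in the same wells, gave cytotoxicity in PR-UAS-bla HEK293T cells treated with compounds for 16 hr at 37C.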

[10] = biological target: Estrogen receptor (Homo sapiens) (UniProt P03372); assay: qHTS assay to identify small molecule agonists of the estrogen receptor alpha (ER-alpha) signaling pathway in the presence of an antagonist (AID 1259383); note: top concentration of the series differs between compounds; nearly all actives have a fitted effect of over 15% in size
Summary of the method: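 Agonist-mode confirmation in the presence of the ER antagonist ICI-182,780 at 10.0nM final. Breast-derived VM7Luc4E2 reporter cells were exposed to compounds for 22hr, and ERE-driven luciferase was quantified by luminescence.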

Measured: Potency

Sequence of Androgen receptor (Homo sapiens) (P10275 whole entry, looked up): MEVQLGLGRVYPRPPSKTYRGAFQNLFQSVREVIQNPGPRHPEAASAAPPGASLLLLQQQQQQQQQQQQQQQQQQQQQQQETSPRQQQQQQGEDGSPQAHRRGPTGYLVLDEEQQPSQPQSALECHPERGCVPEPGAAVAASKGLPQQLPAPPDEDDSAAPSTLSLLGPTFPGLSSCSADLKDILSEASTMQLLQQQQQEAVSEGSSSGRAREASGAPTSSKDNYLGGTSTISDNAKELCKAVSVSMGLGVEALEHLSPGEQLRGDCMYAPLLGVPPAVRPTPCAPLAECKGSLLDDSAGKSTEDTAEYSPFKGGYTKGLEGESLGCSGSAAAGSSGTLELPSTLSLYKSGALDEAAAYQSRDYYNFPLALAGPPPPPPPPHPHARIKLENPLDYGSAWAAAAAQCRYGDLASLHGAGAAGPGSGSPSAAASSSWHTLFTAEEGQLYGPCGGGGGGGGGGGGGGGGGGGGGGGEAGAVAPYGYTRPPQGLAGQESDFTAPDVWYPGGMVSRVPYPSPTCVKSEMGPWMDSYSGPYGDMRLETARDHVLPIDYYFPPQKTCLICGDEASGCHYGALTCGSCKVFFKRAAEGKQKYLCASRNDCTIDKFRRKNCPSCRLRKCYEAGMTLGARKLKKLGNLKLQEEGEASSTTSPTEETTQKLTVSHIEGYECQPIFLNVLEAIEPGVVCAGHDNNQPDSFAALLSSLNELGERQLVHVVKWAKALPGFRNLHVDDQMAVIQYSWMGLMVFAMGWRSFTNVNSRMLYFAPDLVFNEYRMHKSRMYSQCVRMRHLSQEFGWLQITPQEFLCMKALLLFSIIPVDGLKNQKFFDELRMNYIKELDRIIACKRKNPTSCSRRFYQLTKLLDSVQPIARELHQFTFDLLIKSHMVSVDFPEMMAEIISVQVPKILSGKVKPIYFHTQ
Sequence of Estrogen receptor (Homo sapiens) (P03372 whole entry, looked up): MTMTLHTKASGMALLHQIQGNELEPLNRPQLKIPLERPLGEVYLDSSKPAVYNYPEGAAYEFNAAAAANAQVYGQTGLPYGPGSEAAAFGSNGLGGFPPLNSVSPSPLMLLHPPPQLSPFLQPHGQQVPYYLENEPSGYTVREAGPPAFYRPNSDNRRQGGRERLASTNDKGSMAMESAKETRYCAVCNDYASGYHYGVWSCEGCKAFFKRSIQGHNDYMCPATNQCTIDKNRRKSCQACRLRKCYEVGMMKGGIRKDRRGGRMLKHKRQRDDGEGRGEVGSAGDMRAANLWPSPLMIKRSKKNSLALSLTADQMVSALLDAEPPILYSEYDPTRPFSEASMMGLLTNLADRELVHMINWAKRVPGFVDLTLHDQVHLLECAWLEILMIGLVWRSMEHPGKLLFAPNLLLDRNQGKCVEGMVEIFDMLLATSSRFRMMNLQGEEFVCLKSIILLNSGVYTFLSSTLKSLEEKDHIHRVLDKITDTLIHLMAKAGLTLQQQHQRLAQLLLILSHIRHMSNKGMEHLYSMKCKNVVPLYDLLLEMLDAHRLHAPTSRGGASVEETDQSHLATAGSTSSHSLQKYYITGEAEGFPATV
Sequence of Progesterone receptor (Homo sapiens) (P06401 whole entry, looked up): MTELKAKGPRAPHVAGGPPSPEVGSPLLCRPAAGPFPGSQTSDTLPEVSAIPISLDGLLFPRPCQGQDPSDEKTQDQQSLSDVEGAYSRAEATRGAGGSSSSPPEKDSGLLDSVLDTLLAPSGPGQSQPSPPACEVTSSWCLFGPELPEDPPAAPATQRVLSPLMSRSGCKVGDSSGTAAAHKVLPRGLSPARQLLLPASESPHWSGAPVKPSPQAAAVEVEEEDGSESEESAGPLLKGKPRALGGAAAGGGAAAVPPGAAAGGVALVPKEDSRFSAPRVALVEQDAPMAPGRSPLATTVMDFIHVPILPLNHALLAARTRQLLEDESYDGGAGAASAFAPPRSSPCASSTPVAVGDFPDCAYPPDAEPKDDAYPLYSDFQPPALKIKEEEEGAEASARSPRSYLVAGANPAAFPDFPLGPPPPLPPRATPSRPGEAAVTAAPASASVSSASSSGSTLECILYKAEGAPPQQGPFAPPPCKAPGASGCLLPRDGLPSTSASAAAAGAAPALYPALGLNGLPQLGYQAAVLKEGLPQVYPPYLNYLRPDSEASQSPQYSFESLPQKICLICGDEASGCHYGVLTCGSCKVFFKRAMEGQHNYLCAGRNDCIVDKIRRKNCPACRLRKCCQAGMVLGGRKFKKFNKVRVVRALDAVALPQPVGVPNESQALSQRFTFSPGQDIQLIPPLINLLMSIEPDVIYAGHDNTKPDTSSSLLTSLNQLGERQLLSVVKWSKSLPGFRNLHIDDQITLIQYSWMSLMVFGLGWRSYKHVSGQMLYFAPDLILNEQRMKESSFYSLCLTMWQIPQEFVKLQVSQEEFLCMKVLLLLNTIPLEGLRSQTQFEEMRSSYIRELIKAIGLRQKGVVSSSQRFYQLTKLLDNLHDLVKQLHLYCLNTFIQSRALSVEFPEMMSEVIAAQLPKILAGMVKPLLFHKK
Sequence of Thyrotropin receptor (Homo sapiens) (P16473 whole entry, looked up): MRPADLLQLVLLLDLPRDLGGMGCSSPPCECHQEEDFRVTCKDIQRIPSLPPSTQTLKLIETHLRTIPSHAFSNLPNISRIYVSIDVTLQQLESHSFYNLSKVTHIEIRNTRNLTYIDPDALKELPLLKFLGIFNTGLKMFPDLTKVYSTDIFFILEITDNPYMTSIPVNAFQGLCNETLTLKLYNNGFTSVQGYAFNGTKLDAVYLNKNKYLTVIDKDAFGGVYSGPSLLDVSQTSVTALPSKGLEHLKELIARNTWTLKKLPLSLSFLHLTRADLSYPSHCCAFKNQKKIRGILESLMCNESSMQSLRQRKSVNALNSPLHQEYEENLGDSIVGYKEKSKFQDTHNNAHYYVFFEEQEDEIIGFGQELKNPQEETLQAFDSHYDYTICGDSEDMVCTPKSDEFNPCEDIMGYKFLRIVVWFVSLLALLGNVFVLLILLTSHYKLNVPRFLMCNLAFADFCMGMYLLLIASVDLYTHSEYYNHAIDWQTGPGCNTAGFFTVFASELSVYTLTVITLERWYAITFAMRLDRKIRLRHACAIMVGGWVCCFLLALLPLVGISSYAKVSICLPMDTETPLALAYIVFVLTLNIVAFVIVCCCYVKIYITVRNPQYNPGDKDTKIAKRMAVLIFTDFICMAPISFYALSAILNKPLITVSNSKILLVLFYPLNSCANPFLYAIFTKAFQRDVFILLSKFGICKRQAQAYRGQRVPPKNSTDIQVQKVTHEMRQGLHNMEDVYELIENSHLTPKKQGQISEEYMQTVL

Nc1ccc2c(S(=O)(=O)O)cccc2c1S(=O)(=O)O
not listed: [10]
inactive: all other assays above

CN1CC[C@H](c2c(O)cc(O)c3c(=O)cc(-c4ccccc4Cl)oc23)[C@H](O)C1
inactive: [1] | [2] | [5]

COc1cc(/C=C/C(=O)CC(=O)/C=C/c2ccc(O)c(OC)c2)ccc1O
inactive: [1] | [10] | [3]
active: [5] 61.5 µM

CC1(C)[C@H](C(=O)OCc2cccc(Oc3ccccc3)c2)[C@@H]1C=C(Cl)Cl
not listed: [1]
inactive: all other assays above

Nc1ccc(Oc2cccc(Oc3ccc(N)cc3)c2)cc1
active: [7] 30.6 µM
not listed: [1] | [8] | [9]
inactive: all other assays above

CCCCCCCC/C=C\CCCCCCCC(=O)N(CCO)CCO
active: [7] 43.1 µM
not listed: [1] | [8] | [9]
inactive: all other assays above

CCN(CCC#N)c1ccc(N=Nc2ccc([N+](=O)[O-])cc2)cc1
not listed: [5] | [10]
inactive: all other assays above

Nc1cc([N+](=O)[O-])ccc1Cl
not listed: [7] | [10]
inactive: all other assays above

CSc1ccc(O)cc1C
active: [8] 61.1 µM
not listed: [2] | [5] | [7]
inactive: all other assays above

CN1CCN(c2ccccc2/C=C2\SCCN(c3ccc(Cl)c(Cl)c3)C2=O)CC1
active: [2] 61.1 µM
inactive: [10] | [3]

CC(C=O)c1ccccc1 (stereo not drawn)
not listed: [1]
inactive: all other assays above

CC(C)(C)c1cc(CCC(=O)OCCSCCOC(=O)CCc2cc(C(C)(C)C)c(O)c(C(C)(C)C)c2)cc(C(C)(C)C)c1O
not listed: [1]
inactive: all other assays above

CN(C)CCOc1ccc(/C(=C(/CCCl)c2ccccc2)c2ccccc2)cc1
active: [2] 45.5 µM | [4] 40.5 µM | [8] 51 µM | [9] 57.2 µM
inactive: [1] | [3]

Cc1ccc2n[nH]nc2c1
not listed: [1]
inactive: all other assays above
